Bioassay records deposited in PubChem BioAssay by National Center for Advancing Translational Sciences (NCATS).
D2 antag – HTS Assay for Allosteric Antagonists of the Human D2 Dopamine Receptor: Primary Screen for Antagonists. inhibition, % at 10 µM. AID 485344, 2010. D(2) dopamine receptor (Homo sapiens), P14416. actives 2% (n = 340,000). HEK293 TREx D2 cells, calcium flux, dopamine EC80; in the data active = inhibition above about 30%; inactive = below that, where a call was filed; note: 0% is about no effect
Target sequence (P14416 whole entry, looked up): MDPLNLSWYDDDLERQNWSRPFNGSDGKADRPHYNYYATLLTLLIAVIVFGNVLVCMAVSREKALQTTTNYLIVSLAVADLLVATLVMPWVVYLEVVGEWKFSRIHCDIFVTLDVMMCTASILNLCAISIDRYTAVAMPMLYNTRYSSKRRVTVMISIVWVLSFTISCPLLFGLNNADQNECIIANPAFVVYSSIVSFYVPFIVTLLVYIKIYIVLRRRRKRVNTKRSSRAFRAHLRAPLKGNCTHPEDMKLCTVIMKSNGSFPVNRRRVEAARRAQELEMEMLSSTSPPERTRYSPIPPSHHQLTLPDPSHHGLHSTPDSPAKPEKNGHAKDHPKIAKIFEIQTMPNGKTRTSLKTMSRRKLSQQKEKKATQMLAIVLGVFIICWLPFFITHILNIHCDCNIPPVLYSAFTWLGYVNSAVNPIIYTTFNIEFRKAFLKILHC
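Tetracycline-induced HEK293 T-REx cells expressing D2 force-coupled to calcium signalling were dye-loaded, exposed to compound for 180 s, then challenged with an EC80 of dopamine; calcium flux was followed kinetically for a further 180 s.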
D2 ag-1 – Beta-Arrestin HTS for Positive Allosteric Modulators of the Human D2 Dopamine Receptor: Agonists. actives 0.084% (n = 360,000). activation, % (no concentration beside the values). D(2) dopamine receptor (Homo sapiens), P14416. AID 624465, 2012. DiscoveRx PathHunter D2 beta-arrestin, luminescence, 90 min; 100% = 57 uM dopamine signal; in the data active = activation above about 40%; inconclusive = between about 15% and that limit
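Agonist mode: compounds alone added to overnight-plated D2 PathHunter cells for 90 min at 37 C, with 57 uM final dopamine (EC100) defining full response. Beta-arrestin recruitment detected by chemiluminescent reagent, read after 1 h at ambient temperature.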
D2 PAM-1 – HTS Assay for Positive Allosteric Modulators of the Human D2 Dopamine Receptor: Primary Screen for Potentiators; HEK293 T-REx D2, calcium flux, EC20 dopamine potentiation; potentiation, % at 10 µM; actives 0.34% (n = 340,000);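 active = potentiation over 3 SD above the plate norm, cut at about 30% in these data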; note: 0% is about no effect
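Using a no-wash calcium dye in inducible, force-coupled HEK293 Trex cells expressing D2, we tracked fluorescence each second for 180 s after compound, then for 180 s after EC20 dopamine to detect augmented signalling.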
D2 ag-2 – HTS Assay for Allosteric Agonists of the Human D2 Dopamine Receptor: Primary Screen for Agonists | D(2) dopamine receptor (Homo sapiens), P14416 | HEK293 T-REx D2 cells, calcium flux agonist mode | activation, % at 2 µM | actives 0.53% (n = 340,000) | AID 485358, 2010;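 active = activation over 3 SD above normal in the single-dose calcium agonist read, cut at about 30% in these data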; note: 0% is about no effect
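Calcium-flux readout, 1 cycle/sec over 180 s following compound pin transfer, in inducible HEK293 Trex D2 cells (force-coupled); dopamine controls included. Positive calcium responses during this window marked compounds as potential agonists.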
D2 PAM-2 – Beta-Arrestin HTS for Positive Allosteric Modulators of the Human D2 Dopamine Receptor: Potentiators | D(2) dopamine receptor (Homo sapiens), P14416 | DiscoveRx D2 beta-arrestin cells, luminescence, 90 min; 100% = 57 uM dopamine signal | potentiation, % (concentration not given with the values) | actives 0.23% (n = 360,000) | AID 624464, 2012; in the data active = potentiation above about 50%; inconclusive = mostly about 30% to 49%
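D2 cells co-treated with compound plus 50 nM dopamine (EC20) for 90 min at 37 deg C to detect potentiation. Beta-arrestin recruitment was read as enzyme-fragment luminescence after 1 h at ambient temperature. Full response was set by 57 uM dopamine.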
Numbers without * were called inactive; ? = inconclusive; / = no result given. Only some compounds are listed: those with a hit (about 2.4% of all), similar ones and a draw of the others.

SMILES	D2 antag	D2 ag-1	D2 PAM-1	D2 ag-2	D2 PAM-2
COCCn1c(-c2ccc(-c3ccccc3Cl)o2)nc2c1c(=O)[nH]c(=O)n2CC(C)C	-3	-2	-1	0	-14
O=c1[nH]c(CN2CCN(Cc3ccccc3)CC2)nc2scc(-c3ccccc3)c12	69*	-2	-24	0	-6
CC(C)(C)NC(=O)C1CCCN(S(=O)(=O)c2ccc(-n3cnnn3)cc2)C1 (configuration not stated)	32*	1	7	0	-5
COc1ccc(/C(O)=C2/C(=O)C(=O)N(c3ccccn3)C2c2ccc(OC)c(OC)c2)cc1 (configuration not stated)	3	-6	-1	0	-6
Clc1ccc(OCCOCCN2CCc3ccccc3C2)c(Cl)c1	64*	0	-28	0	-14
Nc1ccc(S(=O)(=O)c2cc(O)c3ccccc3c2O)cc1	/	?	/	/	51*
COc1ccc(NC(=O)c2ccc(OCC3CCCO3)cc2)cc1Cl (configuration not stated)	47*	8	-4	1	25
COc1cc(-c2nnc3sc(C4CCCCC4)nn23)cc(OC)c1OC	-1	-2	69*	0	-35
CCCNC(=O)Cn1c(=O)n(CC(=O)N2CCCCC2)c(=O)c2sccc21	-10	-15	6	1	-28
S=C(Nc1ccc(Cl)cc1Cl)NC1CCN(Cc2ccccc2)CC1	75*	-2	-26	2	-28
Cn1cc(C(C[N+](=O)[O-])c2ccccc2)c2ccccc21 (configuration not stated)	-4	-6	2	0	-1
COc1ccc(S(=O)(=O)Cc2ccc(C(=O)N3CCN(Cc4ccccc4)CC3)o2)cc1	0	1	6	3	-3
COc1ccc(CCNC(=O)CSc2nc3ccccc3o2)cc1	39*	-3	5	-1	3
O=C(CC(c1ccccc1)c1cc(Br)ccc1O)NCCN1CCOCC1 (configuration not stated)	77*	-2	8	-3	-32
CN1/C(=C\C=C2/C(=O)Oc3ccccc3C2=O)C(C)(C)c2ccccc21	68*	-2	-12	125*	3
Cn1c(=O)c2c(nc(NCc3ccco3)n2CC(O)CO)n(C)c1=O (configuration not stated)	8	-1	12	1	-8
CSc1nc(C(=O)N2CCCC(N3CCN(c4ccccc4C)CC3)C2)cs1 (configuration not stated)	39*	-1	-14	2	-32
CC(=O)c1cnc2c(-c3ccccc3)c(C(F)(F)F)nn2c1C	-8	-3	20	0	-9
Cc1cc(C)cc(N=c2c([N+](=O)[O-])nn(-c3ccc(Cl)cc3)n2O)c1	1	12	2	0	?
CCOC(=O)c1c(NC(C)=O)sc2c1CCN(Cc1ccccc1)C2	-2	-3	-19	25	-8
Cc1cc(C(=O)Cn2nc(C(=O)O)c3ccccc3c2=O)c(C)n1-c1ccc(OC(F)F)cc1	-14	-4	36*	-1	0
O=S(=O)(NCCN1CCCC1)c1cccc2cccnc12	-10	-2	0	1	-6
O=C(NCC1CCCO1)C1c2ccccc2C(=O)N1C1CCCCCCC1 (configuration not stated)	-2	1	11	0	5
Cc1oc(/N=C/c2ccccc2)c(C#N)c1C	4	11	-2	1	2
Cc1cc(=O)oc2cc(OCC(=O)N3CCOCC3)ccc12	2	-6	48*	0	-9
SMILES	D2 antag	D2 ag-1	D2 PAM-1	D2 ag-2	D2 PAM-2
O=C(c1ccco1)N1CCN(C(=O)C2CCN(S(=O)(=O)c3cnc[nH]3)CC2)CC1	52*	-2	13	1	-19
CCn1c2ccccc2c2cc(C#N)c(N)nc21	/	-3	/	/	-3
O=C(CSc1nc(N2CCOCC2)nc(N2CCOCC2)n1)Nc1ccc(Cl)cc1Cl	33*	-5	1	1	-7
C[C@H](CO)N1C[C@H](C)[C@H](CN(C)S(=O)(=O)c2ccc(Oc3ccccc3)nc2)OCc2cnnn2CCCC1=O	/	-1	/	/	1
Cc1ccc(NC(=S)NC2CCN(Cc3ccccc3)CC2)cc1	84*	-2	-17	0	-34
CCN1CCCC1CNC(=O)c1cc([N+](=O)[O-])c(N(C)C)cc1OC (configuration not stated)	75*	-4	-38	0	-4
Cc1ccc(N/C(N)=N/c2nc3c(c(=O)[nH]2)CCCC3)c(C)c1	-10	3	-1	-1	-7
Clc1ccc(CNC2CCN(Cc3ccccc3)CC2)cc1	-12	-3	1	3	-13
O=C(CC[C@H]1O[C@@H](n2ccc(=O)[nH]c2=O)[C@H](O)[C@@H]1O)NCc1cccc2ccccc12	/	-4	/	/	0
CCCOc1cccc(C(=O)NCCNC(=O)c2ccco2)c1	57*	-5	11	-1	1
O=C(CNC(=O)c1ccc([N+](=O)[O-])cc1)N/N=C\c1ccc(OC(=O)c2ccccc2)cc1	59*	2	-4	-1	27
COc1cc(/C=N/Nc2ccc3ccccc3c2)ccc1OC(=O)c1ccco1	17	8	-5	-1	51*
COc1ccccc1NC(=O)N1CCCC1C(=O)NCc1ccc2c(c1)OCO2 (configuration not stated)	0	-4	-8	-1	-8
CCN(c1ccc(F)cc1)S(=O)(=O)c1cccc2nsnc12	-17	-1	-12	0	-2
COc1ccccc1CCNC(=O)c1cc2ccccn2n1	/	/	1	0	/
COc1cccc(CN(C(=O)CN2C(=O)c3ccccc3S2(=O)=O)C(C(=O)NCC2CCCO2)c2ccco2)c1 (configuration not stated)	-4	3	3	-1	6
O=C1C2CCCN2C(c2cccc(Br)c2)N1c1ccc(F)cc1 (configuration not stated)	38*	0	-6	-1	-2
COc1ccccc1NC(=O)c1ccc2c(c1)nnn2C	71*	-6	3	0	-2
CCNC(=O)CC1C(=O)N(CC)C(=S)N1NC(=O)c1ccc(Cl)cc1 (configuration not stated)	-8	-2	2	0	-8
CCOC(=O)N1CCC(NCCNC(=O)c2cccc(F)c2)CC1	60*	-2	-24	6	-21
CCn1nnc(NC(=O)c2ccc(C(C)(C)C)cc2)n1	10	1	5	-1	-4
